This passage reports outcome and AC50 results from PubChem BioAssay (EPA / NIEHS).

Results filed as inconclusive are left out. Activity calls are given as the source filed them. The calls were made as follows, unless noted: active = hit-call score of the fitted dose curve at least 0.9, where 1 is the maximum; inactive = score below 0.9.

Read-out in assay [1]: Monocyte Chemoattractant Protein-1 (MCP1), CCL2 (gene 6347)
Description: BSK_LPS_MCP1: BioMAP Diversity Plus: LPS Assay for Monocyte Chemoattractant Protein-1 (MCP1) Biomarker Activity (AID 2283081). The conditions noted are these: primary human HUVEC with PBMC; actives raise or lower the signal. The gist of the method:
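Human umbilical vein endothelial cells co-cultured with PBMC, LPS-stimulated; secreted MCP-1 measured by ELISA 24 h after compound addition. Bidirectional curve fitting against DMSO baseline; SRB total-protein staining in parallel cultures for cytotoxicity.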

A short description of assay [2]: BSK_LPS_PGE2: BioMAP Diversity Plus: LPS Assay for Prostaglandin E2 (PGE2) Biomarker Activity (AID 2283082). The conditions noted are these: primary human HUVEC with PBMC; actives raise or lower the signal. A digest of the protocol:
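Compounds were added to the LPS co-culture of endothelium and PBMC, and PGE2 was measured by ELISA after 24 h. Responses in either direction were fitted with DMSO as baseline.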

Read-out in assay [3]: Tissue Factor, F3 (gene 2152)
In words: BSK_LPS_TissueFactor: BioMAP Diversity Plus: LPS Assay for Tissue Factor Biomarker Activity (AID 2283084). The conditions noted are these: primary human HUVEC with PBMC; actives raise or lower the signal. The gist of the method: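 Human umbilical vein endothelial cells co-cultured with PBMC were dosed with compound. Cell-surface CD142 was measured by ELISA 24 h later. Activity was fitted bidirectionally against DMSO, with SRB total-protein staining in parallel cultures for cytotoxicity.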

Read-out in assay [4]: Tumor necrosis factor (Homo sapiens) (UniProt P01375)
Description: BSK_LPS_TNFa: BioMAP Diversity Plus: LPS Assay for Tumour Necrosis Factor alpha (TNFa) Biomarker Activity (AID 2283085). The conditions noted are these: primary human HUVEC with PBMC; actives raise or lower the signal. The gist of the method: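 Cells (umbilical vein endothelium plus peripheral blood mononuclear cells) were dosed with chemical, incubated 24 h, then TNFa was quantified by ELISA; values derive from bidirectional fitting with DMSO as baseline.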

Read-out in assay [5]: Vascular cell adhesion molecule 1 (VCAM1), VCAM1 (gene 7412)
In words: BSK_LPS_VCAM1: BioMAP Diversity Plus: LPS Assay for Vascular cell adhesion molecule 1 (VCAM1) Biomarker Activity (AID 2283086). To be noted: primary human HUVEC with PBMC; actives raise or lower the signal. The gist of the method:
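Cells are dosed in an LPS-stimulated endothelial/mononuclear co-culture and, after 24 h, VCAM-1 is quantified by ELISA. Activity in either direction is fitted relative to the DMSO negative control.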

Read-out in the next assay: CD38, CD38 (gene 952)
In words: BSK_SAg_CD38: BioMAP Diversity Plus: SAg Assay for CD38 Biomarker Activity (AID 2283087). To be noted: primary human HUVEC with PBMC; actives raise or lower the signal. The gist of the method: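 CD38 quantified by ELISA (fluorescence) in a superantigen-activated endothelial cell–PBMC co-culture at 24 h post-dose. Activity fitted in both directions relative to DMSO; parallel SRB and Alamar Blue cytotoxicity read-outs.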

Read-out in the next assay: CD40, CD40 (gene 958)
In words: BSK_SAg_CD40: BioMAP Diversity Plus: SAg Assay for CD40 Biomarker Activity (AID 2283088). The conditions noted are these: primary human HUVEC with PBMC; actives raise or lower the signal. The gist of the method: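 HUVEC plus PBMC co-culture, superantigen-activated, with CD40 read by ELISA 24 h after dosing. Curves fitted in both directions against DMSO. Overt cytotoxicity checked by parallel SRB total-protein staining.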

Read-out in a further assay: CD69, CD69 (gene 969)
In words: BSK_SAg_CD69: BioMAP Diversity Plus: SAg Assay for CD69 Biomarker Activity (AID 2283089).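 As to AC50: cell surface CD69 protein quantified by ELISA with fluorescence detection.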 The conditions noted are these: primary human HUVEC with PBMC; actives raise or lower the signal. A digest of the protocol:
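Primary human vascular co-culture (umbilical vein endothelium with peripheral blood mononuclear cells) exposed to test chemical for 24 h. CD69 levels quantified by fluorescence ELISA; DMSO served as negative control for bidirectional fitting.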

Read-out in assay [6]: Monocyte Chemoattractant Protein-1 (MCP1), CCL2 (gene 6347)
In words: BSK_SAg_MCP1: BioMAP Diversity Plus: SAg Assay for Monocyte Chemoattractant Protein-1 (MCP1) Biomarker Activity (AID 2283090). To be noted: primary human HUVEC with PBMC; actives raise or lower the signal. A digest of the protocol: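 Values derive from bidirectional fitting of ELISA-measured MCP1 against DMSO controls. Readings were taken 24 h after dosing human vascular endothelial cells co-cultured with peripheral blood mononuclear cells under superantigen stimulation.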

Read-out in assay [7]: E-selectin (Homo sapiens) (UniProt P16581)
Description: BSK_SAg_Eselectin: BioMAP Diversity Plus: SAg Assay for Eselectin Biomarker Activity (AID 2283091). The conditions noted are these: primary human HUVEC with PBMC; actives raise or lower the signal. The gist of the method:
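Human umbilical vein endothelial cells co-cultured with peripheral blood mononuclear cells, SAg system. E-selectin is measured by ELISA 24 h after dosing and fitted bidirectionally against DMSO. Cytotoxicity is checked by SRB staining of parallel cultures.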

Read-out in assay [8]: Monokine induced gamma interferon (MIG), CXCL9 (gene 4283)
In words: BSK_SAg_MIG: BioMAP Diversity Plus: SAg Assay for Monokine induced gamma interferon (MIG) Biomarker Activity (AID 2283092). To be noted: primary human HUVEC with PBMC; actives raise or lower the signal. The gist of the method:
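Endothelial cells and PBMC were co-cultured, exposed to test chemicals, and sampled 24 h later. MIG was measured by ELISA, and responses were fitted in both directions relative to DMSO.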

Assay [9] in a line: BSK_SAg_PBMCCytotoxicity: PBMC Cytotoxicity Assessment in the BioMAP Diversity Plus: SAg Assay (AID 2283093).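 Also: fitted both ways against DMSO so a hit may be loss or gain of signal.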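 As to AC50: PBMC superantigen activated with SEB plus TSST-1 one hour after compound addition.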 To be noted: primary human HUVEC with PBMC. A digest of the protocol: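 PBMC viability by Alamar Blue reduction, fluorescence read at 546/580 nm after 6 h dye exposure. Cells were dosed 1 h before SEB plus TSST-1 activation (20 ng/mL final each), then held 90 h; endothelial/PBMC human co-culture.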

The nature of assay [10]: BSK_SAg_Proliferation: Cell Proliferation Assessment in the BioMAP Diversity Plus: SAg Assay (AID 2283095).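 Also: relative cell number as total protein by SRB absorbance in sub-confluent culture.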 The conditions noted are these: primary human HUVEC with PBMC. A digest of the protocol:
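Absorbance of sulforhodamine B at 560 nm reports total protein in a human vascular endothelial/PBMC co-culture after 96 h chemical exposure. Gain or loss of signal is fitted in both directions against DMSO.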

The nature of assay [11]: BSK_SAg_SRB: Viability Assessment in the BioMAP Diversity Plus: SAg Assay (AID 2283096).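 Also: cells read one day after compound addition; hits may be either gain or loss of signal compared with DMSO.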 The conditions noted are these: primary human HUVEC with PBMC. A digest of the protocol:
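Compounds were added to a human vascular co-culture of umbilical vein endothelium and PBMC. After 24 h, parallel cultures were fixed with 10% TCA, stained with 0.1% sulforhodamine B and read at 560 nm. Gain or loss of signal was fitted relative to DMSO.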

Assay [12] deals with human CYP19A1, CYP19A1 (gene 1588) (UniProt P11511). Description: NVS_ADME_hCYP19A1: NovaScreen (NVS) CYP450-related Enzyme Activity (ADME) Assay for human CYP19A1 (AID 2283098; active = hit-call score of the fitted dose curve at least 0.9, where 1 is the maximum). The gist of the method: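 Fluorescence intensity read-out; activity taken as signal loss relative to acetonitrile vehicle. Extracted enzyme, specific substrate, no cells, 0.5 h exposure. Duplicate single-point screen at 10 uM, then concentration–response follow-up for actives.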
Sequence of human CYP19A1, CYP19A1 (gene 1588) (P11511 whole entry, looked up): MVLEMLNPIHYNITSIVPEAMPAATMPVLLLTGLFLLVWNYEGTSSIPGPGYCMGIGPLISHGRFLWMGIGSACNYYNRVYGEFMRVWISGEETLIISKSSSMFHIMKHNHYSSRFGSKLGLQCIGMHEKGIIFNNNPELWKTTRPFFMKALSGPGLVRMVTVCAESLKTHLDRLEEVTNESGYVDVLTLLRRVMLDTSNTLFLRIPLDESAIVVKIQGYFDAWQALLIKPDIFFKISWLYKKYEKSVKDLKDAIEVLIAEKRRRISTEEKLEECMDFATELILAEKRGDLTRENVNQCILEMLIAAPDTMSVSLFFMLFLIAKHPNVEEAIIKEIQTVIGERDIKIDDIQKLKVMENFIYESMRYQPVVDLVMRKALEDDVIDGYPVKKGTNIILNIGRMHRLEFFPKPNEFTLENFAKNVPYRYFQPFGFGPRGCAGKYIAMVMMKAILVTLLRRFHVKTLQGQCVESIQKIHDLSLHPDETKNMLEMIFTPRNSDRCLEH

Sequence of E-selectin (Homo sapiens) (P16581 whole entry, looked up): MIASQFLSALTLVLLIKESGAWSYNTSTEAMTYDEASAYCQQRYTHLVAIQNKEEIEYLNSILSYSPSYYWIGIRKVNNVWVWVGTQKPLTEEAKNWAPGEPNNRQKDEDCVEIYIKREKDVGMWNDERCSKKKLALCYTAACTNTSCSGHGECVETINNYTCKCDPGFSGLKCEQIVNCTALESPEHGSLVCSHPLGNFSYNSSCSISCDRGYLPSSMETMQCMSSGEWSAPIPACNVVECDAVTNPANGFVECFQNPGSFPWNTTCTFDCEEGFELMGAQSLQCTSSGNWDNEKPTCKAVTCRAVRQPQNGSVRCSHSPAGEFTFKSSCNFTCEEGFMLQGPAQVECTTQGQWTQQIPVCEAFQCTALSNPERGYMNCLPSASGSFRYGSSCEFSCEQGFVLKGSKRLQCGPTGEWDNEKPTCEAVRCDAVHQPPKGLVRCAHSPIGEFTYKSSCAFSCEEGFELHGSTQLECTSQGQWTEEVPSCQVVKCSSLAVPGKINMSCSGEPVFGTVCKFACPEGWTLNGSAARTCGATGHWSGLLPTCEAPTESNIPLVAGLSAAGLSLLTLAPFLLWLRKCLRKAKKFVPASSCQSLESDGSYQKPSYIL
Sequence of Tumor necrosis factor (Homo sapiens) (P01375 whole entry, looked up): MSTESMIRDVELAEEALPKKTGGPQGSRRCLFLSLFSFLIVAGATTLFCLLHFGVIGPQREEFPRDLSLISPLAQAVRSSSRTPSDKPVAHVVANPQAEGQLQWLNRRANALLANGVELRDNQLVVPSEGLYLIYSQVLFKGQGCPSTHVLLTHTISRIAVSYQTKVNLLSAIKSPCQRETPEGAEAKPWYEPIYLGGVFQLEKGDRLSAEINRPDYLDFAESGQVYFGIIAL

Take `CC(CN=Cc1ccccc1O)N=Cc1ccccc1O` (stereo not drawn): the outcome in assay [1] is “inactive”; in assay [2], “inactive”; in [3], “inactive”; in assay [4] it was “inactive”; in assay [5], “inactive”; in the assay with CD38, CD38 (gene 952), “inactive”. For the same compound, the outcome in the assay with CD40, CD40 (gene 958) was “inactive”; with CD69, CD69 (gene 969), “inactive”; in assay [6] it was “inactive”; in assay [7], “inactive”; in assay [8] it was “inactive”; in assay [9], “inactive”. Besides, the outcome in assay [10] and in assay [11] was inactive.

As for `CS(C)=O`, the call in [12] was inactive.

A word on the AC50: it is the concentration at which the activity in the assay is half-maximal. As for `C=C(C)C(=O)OCC(CC)(COC(=O)C(=C)C)COC(=O)C(=C)C`, the outcome in assay [1] is “inactive”; in assay [2] it was “inactive”; in assay [3], “inactive”; in [4], “inactive”; in the assay with CD38, CD38 (gene 952), “inactive”; in the assay with CD40, CD40 (gene 958), “inactive”. Further, the outcome with CD69, CD69 (gene 969) was “inactive”; in [6] it was “inactive”; in assay [8] it was “inactive”; in [9], “inactive”; in [11], “inactive”. The AC50 in [5] was 19.7 µM (active); in assay [7] it was 19.7 µM (active); in assay [10], 8.4 µM (active).

As to `c1ccc(CCc2ccccc2)cc1`, the result in [1], in assay [2] and in assay [4] was inactive. For the same compound, the AC50 in assay [3] is 31.1 µM (active); in assay [5], 31.8 µM (active); with CD38, CD38 (gene 952), 30.2 µM (active); with CD40, CD40 (gene 958) it was 30.9 µM (active); with CD69, CD69 (gene 969), 30 µM (active); in assay [6] it was 31.5 µM (active). For the same compound, the AC50 in [7] is 31.7 µM (active); in [8], 34.1 µM (active); in [9] it was 34.2 µM (active); in assay [11], 35.9 µM (active).

With `CCCCOC(=O)CCCCCCCC(=O)OCCCC`, the outcome in [1] is “inactive”; in assay [2], “inactive”; in assay [3], “inactive”; in assay [4], “inactive”; in assay [5], “inactive”; with CD38, CD38 (gene 952), “inactive”. Further, the outcome is “inactive” with CD40, CD40 (gene 958); “inactive” in assay [6]; “inactive” in assay [7]; “inactive” in assay [8]; “inactive” in assay [9]; “inactive” in [10]. Besides, the outcome in assay [11] was inactive.

Consider `C=CC(C)(O)CCC=C(C)C` (stereo not drawn), for which the outcome in assay [1] is “inactive”; in [2] it was “inactive”; in assay [3], “inactive”; in assay [4], “inactive”; in [5], “inactive”; with CD38, CD38 (gene 952), “inactive”. Moreover, the outcome with CD40, CD40 (gene 958) is “inactive”; in the assay with CD69, CD69 (gene 969), “inactive”; in [6] it was “inactive”; in [7], “inactive”; in [8], “inactive”; in [9], “inactive”. Moreover, the result in assay [10] and in assay [11] was inactive.

In the case of `CN(C)C(=S)SC(=S)N(C)C`, the outcome was “inactive” in assay [1]; “inactive” in assay [2]; “inactive” in [3]; “inactive” in [4]; “inactive” with CD40, CD40 (gene 958); “inactive” with CD69, CD69 (gene 969). The outcome in assay [6], in assay [7], in assay [8] and in [11] was inactive. Further, the AC50 in [5] was 19.9 µM (active); with CD38, CD38 (gene 952) it was 26.7 µM (active); in [9], 1.25 µM (active); in assay [10] it was 0.0189 µM (active).
